Experimental data as given in PubChem BioAssay (NCI).
Values joined by “and” are separate entries in the source; they are usually repeats but may differ in a detail not shown here. Equal values may be shown once. Compounds without any hit were thinned out: in the full panel of roughly 79,000, 15% have a hit. More than one record can exist for a structure, and the calls need not agree. Active and inactive are the calls of the source. Rule as the data show it: active = growth inhibition above about 70%; inactive = the rest.

Tests used:
[1] = NCI Yeast Anticancer Drug Screen. Data for the wt2 strain (AID 169);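 also: 0% = growth of vehicle-treated yeast cultures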; details: S. cerevisiae wt2 strain growth inhibition, stronger effect = higher value
How it was run: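 Values express reduction in yeast growth under compound treatment, referenced to vehicle-treated cells.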

[2] = NCI Yeast Anticancer Drug Screen. Data for the mlh1 strain (AID 171);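 also: 0% = growth of vehicle-treated control cultures of the same strain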; details: S. cerevisiae mlh1 strain growth inhibition, stronger effect = higher value
How it was run: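 Steps: expose the defined-mutant yeast strain to compound; expose a parallel culture to vehicle; measure growth; express compound effect as inhibition relative to the vehicle culture.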

[3] = NCI Yeast Anticancer Drug Screen. Data for the sgs1 strain (AID 173);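 also: 0% = growth of vehicle-only control cultures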; details: S. cerevisiae sgs1 mutant, stronger effect = higher value
How it was run: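 Treat defined-mutant yeast with compound; measure growth; calculate inhibition relative to vehicle-treated cells.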

[4] = NCI Yeast Anticancer Drug Screen. Data for the mlh1 rad18 strain (AID 175); details: S. cerevisiae mlh1 rad18 strain growth inhibition, stronger effect = higher value
How it was run: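 Test agents were incubated with a yeast strain of defined genotype (DNA damage repair defect). Inhibition of growth was derived by comparison with vehicle-exposed cultures.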

[5] = NCI Yeast Anticancer Drug Screen. Data for the rad18 strain (AID 177); details: S. cerevisiae rad18 mutant growth inhibition, stronger effect = higher value
How it was run: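 A genetically defined yeast mutant impaired in DNA damage repair was treated with test compounds, then its growth was measured against cultures receiving vehicle alone.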

[6] = NCI Yeast Anticancer Drug Screen. Data for the rad52 strain (AID 147);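 also: 0% = growth of vehicle-treated control cultures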; details: S. cerevisiae rad52 mutant growth inhibition, stronger effect = higher value
How it was run: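 Screen used a yeast mutant impaired in DNA repair. After compound exposure, growth was measured. Values reflect inhibition compared with vehicle-treated cells.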

[7] = NCI Yeast Anticancer Drug Screen. Data for the wt1 strain (AID 149);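 also: 0% = growth of vehicle-treated wt1 cultures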; details: S. cerevisiae wt1 strain (SPY 50644) growth inhibition, stronger effect = higher value
How it was run: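 Yeast wt1 strain exposed to compounds; growth inhibition measured relative to vehicle-treated controls.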

[8] = NCI Yeast Anticancer Drug Screen. Data for the rad50EPP+ strain (AID 151);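 also: 0% = growth of vehicle-treated control cultures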; details: S. cerevisiae rad50 mutant strain, stronger effect = higher value
How it was run: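 Exposing the rad50EPP+ strain to each compound, growth was compared with vehicle-only cultures to give inhibition.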

[9] = NCI Yeast Anticancer Drug Screen. Data for the mgt1 strain (AID 153); details: S. cerevisiae mgt1 mutant growth inhibition, stronger effect = higher value
How it was run: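 Genetically defined yeast (mgt1) treated with compound; inhibition of growth expressed against vehicle-treated controls.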

[10] = NCI Yeast Anticancer Drug Screen. Data for the rad50 strain (AID 155);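 also: 0% = growth of vehicle-only cultures of the same strain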; details: S. cerevisiae rad50 strain growth inhibition, stronger effect = higher value
How it was run: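 Yeast carrying a defined DNA repair defect were exposed to test compounds, and growth was compared with vehicle-treated controls to give percent inhibition.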

[11] = NCI Yeast Anticancer Drug Screen. Data for the mec2-1 strain (AID 157); details: S. cerevisiae mec2-1 strain, stronger effect = higher value
How it was run: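 Readout is yeast growth inhibition, normalised to vehicle-treated controls, in the mec2-1 strain exposed to compound.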

[12] = NCI Yeast Anticancer Drug Screen. Data for the rad14 strain (AID 159);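 also: 0% = growth of vehicle-treated control cultures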; details: S. cerevisiae rad14 strain growth inhibition, stronger effect = higher value
How it was run: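 Yeast cells carrying a defined DNA-repair defect were exposed to compounds, and growth inhibition was calculated relative to vehicle-treated control cultures.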

[13] = NCI Yeast Anticancer Drug Screen. Data for the sgs1 mgt1 strain (AID 161);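 also: 0% = growth of cultures given vehicle only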; details: S. cerevisiae sgs1 mgt1 strain, stronger effect = higher value
How it was run: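 Yeast cells carrying a defined DNA-repair defect were exposed to test compounds. Growth inhibition was measured relative to vehicle-treated controls.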

[14] = NCI Yeast Anticancer Drug Screen. Data for the CLN2oe strain (AID 163);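 also: 0% = growth of vehicle-only control cultures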; details: S. cerevisiae CLN2oe strain, stronger effect = higher value
How it was run: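 Values reflect how much compound exposure reduced yeast growth, referenced to vehicle-exposed cells. Assay organism is a strain with a defined genetic change affecting cell-cycle control.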

[15] = NCI Yeast Anticancer Drug Screen. Data for the cln2 rad14 strain (AID 165);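 also: 0% = growth equal to vehicle treated cultures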; details: S. cerevisiae cln2 rad14 strain, stronger effect = higher value
How it was run: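 Relative to vehicle controls, growth inhibition of compound-treated cln2 rad14 yeast was recorded.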

[16] = NCI Yeast Anticancer Drug Screen. Data for the bub3 strain (AID 167); details: S. cerevisiae bub3 mutant strain, stronger effect = higher value
How it was run: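 Compounds were applied to a genetically altered yeast strain carrying a cell-cycle control defect. Growth inhibition was scored against vehicle-treated controls.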

[17] = at 5.0 µM (retest, dose inferred, filed as 0.5)
[18] = at 50.0 µM (retest, dose inferred, filed as 5.0)

Measured: growth inhibition

CC1=CC(=C(c2ccc(N)cc2)c2ccc(N)cc2)C=CC1=N
54% (inactive) and 75% (active): [4]; [18]
inactive: [1]; at 1.2 µM -18% | [1]; at 3.7 µM -13% | [1]; at 11.0 µM -12% | [1]; at 33.0 µM -6% | [2]; at 1.2 µM 1% | [2]; at 3.7 µM -4% | [2]; at 11.0 µM 1% | [2]; at 33.0 µM -3% | [3]; at 1.2 µM 11% | [3]; at 3.7 µM 18% | [3]; at 11.0 µM 4% | [3]; at 33.0 µM 11% | [4]; [17] 9% and -3% | [4]; at 50.0 µM 66% and 61.9% | [5]; at 1.2 µM 6% | [5]; at 3.7 µM 4% | [5]; at 11.0 µM -22% | [5]; at 33.0 µM 9%
active: [1]; at 100.0 µM 94% | [2]; at 100.0 µM 81% | [3]; at 100.0 µM 77% | [5]; at 100.0 µM 81%

CC(C)CN(CC(C)C)C(=O)c1ccc(Cl)c(Cl)c1
inactive: [6]; at 1.2 µM -4% | [6]; at 3.7 µM 0% | [6]; at 11.0 µM 6% | [7]; at 1.2 µM -3% | [7]; at 3.7 µM -3% | [7]; at 11.0 µM -3% | [7]; at 33.0 µM 63% | [8]; at 1.2 µM -2% | [8]; at 3.7 µM 0% | [8]; at 11.0 µM 2% | [8]; at 33.0 µM 6% | [8]; at 100.0 µM 3% | [9]; at 1.2 µM 2% | [9]; at 3.7 µM 2% | [9]; at 11.0 µM 1% | [9]; at 33.0 µM 21% | [10]; at 1.2 µM -2% | [10]; at 3.7 µM 4% | [10]; [17] -10% | [10]; at 11.0 µM 6% | [11]; at 1.2 µM -1% | [11]; at 3.7 µM 1% | [11]; [17] 6% | [11]; at 11.0 µM 0% | [12]; at 1.2 µM -2% | [12]; at 3.7 µM -1% | [12]; at 11.0 µM 9% | [12]; at 33.0 µM 31% | [13]; [17] -3% | [14]; at 1.2 µM 2% | [14]; at 3.7 µM 9% | [14]; at 11.0 µM 14% | [14]; at 33.0 µM 41% | [15]; [17] -29% | [15]; [18] 50% | [16]; at 1.2 µM 4% | [16]; at 3.7 µM 3% | [16]; [17] -18% | [16]; at 11.0 µM 8% | [16]; at 33.0 µM 25% | [16]; [18] 22% | [1]; at 1.2 µM -3% | [1]; at 3.7 µM -5% | [1]; at 11.0 µM -5% | [2]; at 1.2 µM 0% | [2]; at 3.7 µM 2% | [2]; at 11.0 µM 5% | [2]; at 33.0 µM 39% | [3]; at 1.2 µM 0% | [3]; at 3.7 µM 3% | [3]; at 11.0 µM 5% | [3]; at 33.0 µM 62% | [4]; [17] -17% | [5]; at 1.2 µM 0% | [5]; at 3.7 µM 4% | [5]; at 11.0 µM 5% | [5]; at 33.0 µM 66%
active: [6]; at 33.0 µM 82% | [6]; at 100.0 µM 98% | [7]; at 100.0 µM 98% | [9]; at 100.0 µM 98% | [10]; at 33.0 µM 85% | [10]; [18] 94% | [10]; at 50.0 µM 94.7% | [10]; at 100.0 µM 99% | [11]; at 33.0 µM 82% | [11]; [18] 76% | [11]; at 50.0 µM 98% | [11]; at 100.0 µM 99% | [12]; at 100.0 µM 99% | [13]; [18] 83% | [13]; at 50.0 µM 95.8% | [14]; at 100.0 µM 99% | [15]; at 50.0 µM 93.2% | [16]; at 50.0 µM 83% | [16]; at 100.0 µM 99% | [1]; at 33.0 µM 74% | [1]; at 100.0 µM 99% | [2]; at 100.0 µM 98% | [3]; at 100.0 µM 99% | [4]; [18] 96% | [4]; at 50.0 µM 97.5% | [5]; at 100.0 µM 99%
